Results taken from PubChem BioAssay (NCI).
About 79,000 compounds went through this panel and 15% of them were active in at least one assay; those are over-represented in the sample as a whole. Values without a mark were called inactive. Active and inactive are the calls of the source. Rule as the data show it: active = growth inhibition above about 70%; inactive = the rest.

Columns and labels:
[1] = NCI Yeast Anticancer Drug Screen. Data for the rad50 strain (AID 155);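 also: 0% = growth of vehicle-only cultures of the same strain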; details: S. cerevisiae rad50 strain growth inhibition; at 50.0 µM; active compounds read high
Method in brief: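 Genetically altered yeast (DNA repair pathway); compound treatment; growth inhibition vs vehicle ctrl.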

[2] = NCI Yeast Anticancer Drug Screen. Data for the mec2-1 strain (AID 157); details: S. cerevisiae mec2-1 strain, at 50.0 µM, active compounds read high
Method in brief: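 Each compound was tested on mec2-1 yeast, a strain altered in DNA damage repair or cell cycle control. Growth inhibition is reported relative to vehicle.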

[3] = NCI Yeast Anticancer Drug Screen. Data for the sgs1 mgt1 strain (AID 161);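 also: 0% = growth of cultures given vehicle only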; details: S. cerevisiae sgs1 mgt1 strain, at 50.0 µM, active compounds read high
Method in brief: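 Mutant yeast exposed to compound; growth scored against vehicle-only wells.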

[4] = NCI Yeast Anticancer Drug Screen. Data for the cln2 rad14 strain (AID 165);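 also: 0% = growth equal to vehicle treated cultures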; details: S. cerevisiae cln2 rad14 strain, at 50.0 µM, active compounds read high
Method in brief: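 Test compounds were added to cln2 rad14 yeast cultures; inhibition of growth was then determined by comparison with vehicle treatment.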

[5] = NCI Yeast Anticancer Drug Screen. Data for the bub3 strain (AID 167); details: S. cerevisiae bub3 mutant strain, at 50.0 µM, active compounds read high
Method in brief: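 Yeast carrying a defined mutation is treated with each compound, and growth is compared with that of vehicle-exposed cells to give inhibition.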

[6] = NCI Yeast Anticancer Drug Screen. Data for the mlh1 rad18 strain (AID 175); details: S. cerevisiae mlh1 rad18 strain growth inhibition; at 50.0 µM; active compounds read high
Method in brief: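 Inhibition values reflect reduced growth of mutant yeast versus vehicle-treated controls following compound exposure; the mutations affect DNA damage repair.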

SMILES | growth inhibition [1] | growth inhibition [2] | growth inhibition [3] | growth inhibition [4] | growth inhibition [5] | growth inhibition [6]
CC1=NN(C(=O)CC(=O)NC(=O)CC(=O)Nc2ccccc2F)C(=O)C1N=Nc1ccc([N+](=O)[O-])cc1 (stereo unspecified) | 20.5% | 22.6% | 30% | 16.3% | 12.1% | 8.2%
c1ccc(-c2ccc(C(=C(c3ccc(-c4ccccc4)cc3)c3ccc(-c4ccccc4)cc3)c3ccc(-c4ccccc4)cc3)cc2)cc1 | 1.1% | -0.85% | -9.9% | -4.15% | -4.7% | -12.6%
Cn1c(=O)c2c(nc(CCC(N)=O)n2C)n(C)c1=O | -1.35% | -20.9% | 8.25% | -14.8% | 11.8% | 12.7%
CS(=O)(=O)CCC(Nc1ccc([N+](=O)[O-])cc1[N+](=O)[O-])C(=O)O (stereo unspecified) | 4.7% | 6.1% | 22.1% | 4.25% | 5.6% | -11.7%
CC1(C)N=C(N)N=C(N)N1c1ccc(C(F)(F)F)cc1 | 4.15% | 10.1% | 7.85% | -0.5% | 49% | 29.4%
Oc1ccccc1/C=N/c1nc(-c2ccccc2)cs1.[Co].[O-]c1ccccc1/C=N/c1nc(-c2ccccc2)cs1 | 19.2% | 5.9% | 9.8% | 22.4% | 5.35% | 21.2%
COCCOC(=O)c1ccc(C(N)=NC2CCCCC2)cc1 | -1.2% | 4.25% | 3.9% | 0.95% | 8.65% | -0.7%
O=C(NNC1=NCCCCN1)Nc1ccc(Cl)cc1 | 20.9% | 6.8% | 26.4% | 7.4% | 16.6% | 5.95%
CCCCCCCCCCCCP(=O)(O)O | -8.2% | -24.1% | -19.9% | -9.65% | 6.35% | -10.9%
COC(=O)C1=C(\N2CCOCC2)CCCC/C=C\1C(=O)OC | -2.55% | 1.15% | -4.9% | -10.3% | 3.65% | -4.5%
O=C(ONC1CCC(CC2CCCCC2)CC1)c1ccccc1 (stereo unspecified) | 98.5% (active) | 98.8% (active) | 99% (active) | 96.8% (active) | 98.2% (active) | 98.5% (active)
O=C(O)CCCCCCCCCC(=O)O | -15.1% | -17.5% | 0% | -24.9% | -7.7% | 9.05%
CCOC(=O)SC1=NC(C)=CC(C)(C)S1 | 2.4% | 6.55% | 18.6% | -10.9% | -3.7% | -4.7%
C/C(=N\NC(=S)N(C)C)c1nc2ncccc2[nH]1 | -44.1% | -24.1% | -64.8% | -1.5% | 18.7% | -19.1%
CCOC(CN(C)C(=S)Nc1cccc2ccccc12)OCC | -27.1% | -30.1% | -2.2% | -6.45% | -6.9% | -13.2%
Nc1ccc(-c2ccccc2)cc1[N+](=O)[O-] | 33.2% | -8.85% | 16.1% | -23.2% | 21.1% | 8.8%
C=CCOc1cc2c(cc1Cc1cc(OC)c(OC)c(OC)c1)OCO2 | 22.9% | -20.8% | 49.6% | 9.85% | 37.6% | 55.2%
CC(C)NCC(C)(C)[N+](=O)[O-] | 5.05% | -8.55% | 3.65% | -4.1% | 3.3% | -0.95%

SMILES | growth inhibition [1] | growth inhibition [2] | growth inhibition [3] | growth inhibition [4] | growth inhibition [5] | growth inhibition [6]
CC(c1ccccc1)n1cnc2c(Cl)ncnc21 (stereo unspecified) | 5% | -16.7% | 5.05% | -0.5% | 6.3% | -17.2%
CC12CCC3c4ccc(OC(=O)c5ccccc5)cc4CCC3C1CC(O)C2 (stereo unspecified) | -5.5% | 38.1% | 50.2% | 42.7% | 69.6% | 11.9%
O=c1[nH]c2c(c(=O)[nH]1)SSC2 | -24.4% | -12.8% | -39.4% | -7.7% | -28.4% | -10.1%
O=C(O)CCCCCCCCC(=O)O | -7.55% | -39% | 7.9% | -12.6% | -23.8% | -17.6%
CCCCCCCCC(O)C(O)CCCCCCCCOC(=O)CCCCCCCCCCC(O)CCCCCC (stereo unspecified) | 13.1% | -8.65% | -1.55% | -9.7% | -2.1% | 18.4%
Cc1cccc2c1Oc1ccccc1C2NC(=O)OCCCl (stereo unspecified) | 1.8% | 13.1% | 8.7% | -37% | 0.85% | 12.8%
c1ccc(-c2coc(-c3ccccc3)n2)cc1 | 1.15% | 8.65% | 3.25% | -2% | -5.15% | -10.2%
O=C1CCc2nc(=O)c3c4ccccc4ccc3n21 | 3.95% | 1.55% | -5.35% | -36.5% | -3.95% | -0.2%
c1ccc(Oc2ccccc2-c2ccccc2)cc1 | 6.1% | -26.1% | -0.7% | -0.65% | -23.1% | 15.9%
O=C(Nc1ccccc1)Oc1ccccc1C1CCCCC1 | 26.8% | 2.4% | 6% | 16.8% | -18.9% | -20%
O=C(Nc1cc(C(F)(F)F)ccc1Cl)N(Cc1ccccc1)c1ccccc1 | -10.3% | -15.9% | -1.35% | -74.2% | -8.2% | -8.7%
OC(Cc1cccnc1)(c1ccccc1)c1ccccc1 | -0.3% | -40.4% | -16.7% | -21.5% | -13.9% | -0.4%
Cc1[nH]c(=O)nc(N/N=C/c2ccc(Cl)cc2)c1C(=O)Nc1ccc(Cl)cc1 | -5.35% | 16.4% | -3.9% | 1.65% | -34.4% | -12.5%
CCN(CC)C(=O)N1CCN(c2ccccc2)CC1 | -1.4% | 12.3% | -4.95% | 5.65% | 3.45% | -23.8%
C/C(=N\Nc1cc(C)nc2cc3c(cc12)OCO3)c1cn(C)n(-c2ccccc2)c1=O | 19.9% | 54.5% | 21.6% | 34.9% | 12.4% | 39.1%
CCOC(=O)c1sc(SC)nc1NC(=O)c1ccc(OC)cc1 | 24.6% | 21.7% | -31.6% | 17.2% | 2.1% | 19.1%
COc1cccc(C(=O)NNC(=O)c2ccc3ccccc3c2)c1 | 13.2% | 4.55% | -2.45% | 6.55% | 3.9% | 7.95%
O=C(CN1C(=O)c2cccc3c(Br)ccc(c23)C1=O)c1ccc(F)cc1 | -10.4% | -14.7% | 7.6% | 18.7% | -12% | 1.3%
